The structures appear in SMILES notation. Results filed as inconclusive are left out. Values without a mark were called inactive. Calls of active or inactive are those of the source. Calls follow the shape of the dose curve; as a rule, active = well fitted curve in the direction sought with a large enough effect in the repeat runs; inconclusive = weak or mixed curves; inactive = no such curve, though single readings can be large; an effect the other way counts as inactive or inconclusive.
% is scaled to controls: 0 for no effect and ±100 for the full control effect.

The first assay is described as follows: qHTS assay to identify small molecule agonists of the RXR signaling pathway - cell viability counter screen (AID 1159529).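 Also: HEK 293T cells carrying an RXR-alpha UAS beta-lactamase reporter; nearly all actives have a fitted effect of over 50% in size.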 The following applies: RXR-alpha-bla HEK293T viability, CellTiter-Glo, 16 h; series mostly up to 76.8 µM. Put shortly: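 Same-well viability check after the LiveBLAzer FRET read: CellTiter-Glo added, luminescence measured after 30 min at room temperature. Reporter HEK 293T cells had been treated with compounds for 16 hr following a 5 hr preincubation.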
As for `C=CCCCCCCCCCCCC`, the compound was classed as inactive.
Same read-out and setting: to `O=C(O)c1ccc(Cl)cc1Cl` belongs “inactive”; to `O=C1CC(c2ccc(Cl)cc2)CC(=O)N1`, “inactive”.
Turning to `Cc1nc2n(c(=O)c1CCN1CCC(c3noc4cc(F)ccc34)CC1)CCC[C@H]2O`, the activity change, negative = cytotoxicity was -5.89% [at 15.8 µM].
On to `CN(C)C(=O)CNC(=O)Cc1ccccc1`, for which the call was inactive.
Still for that read-out and setting: to `C=C(C)C(=O)OCC(C)(C)COC(=O)C(=C)C` belongs “inactive”; to `On1nnc2ccccc21`, “inactive”; to `CN=C(NC#N)Nc1ccc(C2=NNC(=O)CC2C)cc1` (stereo not drawn), “inactive”.
Still for that read-out and setting: then `CC(=O)Nc1cccc(C)c1`, with “inactive”; and `CCc1ccc(C=O)cc1`, with “inactive”; and `CC/C=C\CC1=C(C)CCC1=O`, with “inactive”.
Regarding `OC[C@H](Cc1cccc(O)c1)[C@H](CO)Cc1cccc(O)c1`, the compound was classed as inactive.
As to `COc1ccc(Br)c(C)c1`, the compound was classed as inactive.
Regarding `Cc1ccc(C=O)cc1C`, the outcome was inactive.
As to `CCCC/C=C\CCCCCCCCCC=O`, the result was inactive.
As for `COc1cc2c(cc1OC)[C@@H]1CC(=O)[C@@H](CC(C)C)CN1CC2`, the compound was classed as inactive.
The same measure, in the same setting: to `c1ccc2nccnc2c1` belongs “inactive”.
On the same count and under the same terms, then `Cc1ccc2ccc(Cl)cc2n1`, with “inactive”.
`CC(=O)OC(C)OC(=O)C(C)c1ccc(-c2ccccc2)c(F)c1` (stereo not drawn): the call was inactive.
For `CC(C)(C)c1nnc(NS(=O)(=O)c2ccc(N)cc2)s1`, the outcome was inactive.
Take `CCn1ccc(NS(=O)(=O)c2ccc(N)cc2)nc1=O`: the compound was classed as inactive.
For `Cc1ccc2c(c1)OCC(=O)CO2`, the outcome was inactive.
On the same count and under the same terms, then `Cc1ccc(S(=O)(=O)O)c(C)c1`, with “inactive”; and `Cc1cc2cc3c(C)cc(=O)oc3c(C)c2o1`, with “inactive”; and `COc1nccnc1NS(=O)(=O)c1ccc(N)cc1`, with “inactive”.
Turning to `C=C(C)C1CCC(C)(O)CC1` (stereo not drawn), the compound was called inactive.
In the case of `CC(C)N(c1ccccc1)C(C)C`, the call was inactive.
Same read-out and setting: then `C=C(C)C(=O)OCCOP(=O)(O)OCCOC(=O)C(=C)C`, with “inactive”; and `Cc1cc(Cl)c(C)cc1Cl`, with “inactive”.
On the same count and under the same terms, to `O=C(O)Cc1cn(-c2ccccc2)nc1-c1ccc(Cl)cc1` belongs “inactive”.
Same read-out and setting: then `COC(=O)CCc1ccc(OCC(O)CNC(C)C)cc1` (stereo not drawn), with “inactive”; and `COc1ccc(-c2cc(=O)c3c(O)cc(O[C@@H]4O[C@H](CO[C@@H]5O[C@@H](C)[C@H](O)[C@@H](O)[C@H]5O)[C@@H](O)[C@H](O)[C@H]4O)cc3o2)cc1O`, with “inactive”.

A short description of a further assay: qHTS assay to identify small molecule antagonists of the retinoid acid receptor (RAR) signaling pathway - cell viability counter screen (AID 1159551). Also: nearly all actives have a fitted effect of over 35% in size. The following applies: C3RL4 cells viability, ATP luminescence (CellTiter-Glo), 6 h; series mostly up to 92.4 µM. A digest of the protocol: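 C3RL4 RARE-luciferase cells, 1,000/well, incubated overnight, then dosed with compound plus 1 uM retinol (final). After 6 hr at 37 C, viability read by CellTiter-Glo ATP luminescence following 30 min at room temperature.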
Consider `NNc1nnc(NN)c2ccccc12`, for which the compound was classed as inactive.
Still for that read-out and setting: to `C=CCCCCCCCCCCCC` belongs “inactive”; to `O=C1CC(c2ccc(Cl)cc2)CC(=O)N1`, “inactive”.
For `Cc1nc2n(c(=O)c1CCN1CCC(c3noc4cc(F)ccc34)CC1)CCC[C@H]2O`, the activity change, negative = cytotoxicity is 0.276% [at 19 µM].
Turning to `CN(C)C(=O)CNC(=O)Cc1ccccc1`, the compound was called inactive.
On to `C=C(C)C(=O)OCC(C)(C)COC(=O)C(=C)C`, for which the compound was called inactive.
The same measure, in the same setting: then `O=C(O)c1cc(Cl)cc([N+](=O)[O-])c1Cl`, with “inactive”; and `O=S(=O)(O)c1ccc2cc(O)c(S(=O)(=O)O)cc2c1`, with “inactive”; and `On1nnc2ccccc21`, with “inactive”.
Still for that read-out and setting: to `CN=C(NC#N)Nc1ccc(C2=NNC(=O)CC2C)cc1` (stereo not drawn) belongs “inactive”; to `CCc1ccc(C=O)cc1`, “inactive”; to `COc1ccc(Br)c(C)c1`, “inactive”.
As to `CCCC/C=C\CCCCCCCCCC=O`, the compound was classed as inactive.
On to `COc1cc2c(cc1OC)[C@@H]1CC(=O)[C@@H](CC(C)C)CN1CC2`, for which the compound was called inactive.
On the same count and under the same terms, to `CC(C)(C)c1nnc(NS(=O)(=O)c2ccc(N)cc2)s1` belongs “inactive”; to `CCn1ccc(NS(=O)(=O)c2ccc(N)cc2)nc1=O`, “inactive”; to `COc1ccc2c(c1)C(=O)N(CCc1ccc(S(=O)(=O)NC(=O)NC3CCCCC3)cc1)C(=O)C2(C)C`, “inactive”.
The same measure, in the same setting: to `Cc1ccc(S(=O)(=O)O)c(C)c1` belongs “inactive”.
On the same count and under the same terms, then `COc1nccnc1NS(=O)(=O)c1ccc(N)cc1`, with “inactive”; and `C=C(C)C1CCC(C)(O)CC1` (stereo not drawn), with “inactive”; and `CC(C)N(c1ccccc1)C(C)C`, with “inactive”.
Turning to `CC(C)c1ccc2cc(C(C)C)ccc2c1`, the outcome was inactive.
The same measure, in the same setting: to `C=C(C)C(=O)OCCOP(=O)(O)OCCOC(=O)C(=C)C` belongs “inactive”; to `Cc1cc(Cl)c(C)cc1Cl`, “inactive”; to `O=C(O)Cc1cn(-c2ccccc2)nc1-c1ccc(Cl)cc1`, “inactive”.
Same read-out and setting: then `COC(=O)CCc1ccc(OCC(O)CNC(C)C)cc1` (stereo not drawn), with “inactive”.

Values taken from PubChem BioAssay (Tox21).
